Data from PubChem BioAssay (Tox21).
Where “and” joins values, the source holds several entries; their conditions need not be identical. Equal values may be shown once. Inconclusive results are not listed. Some structures have more than one record in an assay (separate samples or runs), and their calls can disagree. Calls of active or inactive are those of the source. Unless noted, calls follow the shape of the full dose curve.

How the values were obtained:
[1] = qHTS assay to identify small molecule antagonists of the sonic hedgehog signaling (Shh) pathway (AID 1259369); details: NIH/3T3 Gli1-Luc reporter, Shh antagonist, luminescence 24 h; series mostly up to 92.4 µM; also: nearly all actives have a fitted effect of over 45% in size; also: potency is read from the fitted curve at half-maximal effect
Procedure, shortened: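 For antagonist detection, the reporter line received test compounds together with conditioned medium, incubated 24hr at 37 C, 5% CO2, then luminescence was recorded following 30min room-temperature luciferase reagent incubation.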

[2] = target: Estrogen receptor beta (Homo sapiens) (UniProt Q92731); assay: qHTS assay to identify small molecule agonists of the estrogen receptor beta (ER-beta) signaling pathway (AID 1259377; active = well fitted activation curve with a large enough effect in the signal ratio in the repeat runs, not every such curve was filed as active; the % refers to the signal ratio); details: ER-beta-UAS-bla HEK293T, beta-lactamase FRET ratio, 16 h; series mostly up to 92.4 µM
Estrogen receptor beta (Homo sapiens), sequence (Q92731 whole entry, looked up): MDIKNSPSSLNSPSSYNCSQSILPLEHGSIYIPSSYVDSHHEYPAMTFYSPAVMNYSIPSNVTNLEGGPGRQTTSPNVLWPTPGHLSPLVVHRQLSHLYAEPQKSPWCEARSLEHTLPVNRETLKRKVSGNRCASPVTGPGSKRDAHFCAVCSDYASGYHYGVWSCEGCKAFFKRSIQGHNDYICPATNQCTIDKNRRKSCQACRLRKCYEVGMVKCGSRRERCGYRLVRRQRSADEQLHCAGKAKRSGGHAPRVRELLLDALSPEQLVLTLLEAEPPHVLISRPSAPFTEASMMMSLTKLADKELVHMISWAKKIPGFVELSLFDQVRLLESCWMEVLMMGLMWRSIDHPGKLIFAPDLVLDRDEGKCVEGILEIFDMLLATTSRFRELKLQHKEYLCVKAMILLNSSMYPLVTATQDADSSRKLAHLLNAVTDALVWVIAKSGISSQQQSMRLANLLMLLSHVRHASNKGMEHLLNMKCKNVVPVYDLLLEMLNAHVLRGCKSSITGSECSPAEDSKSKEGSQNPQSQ
Procedure, shortened: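 ER-beta-UAS-bla HEK293T cells in medium with 2% charcoal-stripped FBS were exposed to compounds for 16 h at 37C. Beta-lactamase reporter activity was read as fluorescence after 2 h with LiveBLAzer B/G FRET substrate at room temperature.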

[3] = target: Estrogen receptor beta (Homo sapiens) (UniProt Q92731); assay: qHTS assay to identify small molecule antagonists of the estrogen receptor beta (ER-beta) signaling pathway (AID 1259378; active = well fitted inhibition curve with a large enough effect in the signal ratio in the repeat runs, not every such curve was filed as active; the % refers to the signal ratio; also: potency is read from the fitted curve at half-maximal effect); details: ER-beta-UAS-bla HEK293T, beta-lactamase FRET ratio, 16 h; series mostly up to 92.4 µM
Procedure, shortened: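 ER-beta-UAS-bla HEK293T (GripTite) cells in 2% charcoal-stripped FBS medium were preincubated 6 hr at 37C, dosed with compound, then stimulated with 1 nM E2 (final) for 16 hr; beta-lactamase reporter read by B/G FRET fluorescence after 2 hr substrate loading.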

[4] = qHTS assay to identify small molecule agonists of the androgen receptor (AR) signaling pathway in the presence of an antagonist - cell viability counter screen (AID 1259379; active = well fitted curve in the direction sought with a large enough effect in the repeat runs; an effect the other way counts as inactive or inconclusive; also: nearly all actives have a fitted effect of over 25% in size; also: potency is read from the fitted curve at half-maximal effect); details: MDA-kb2 viability, CellTiter-Fluor, 16 h; series mostly up to 92.4 µM
Procedure, shortened: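 Seed MDA-kb2 at 3,000 cells/well; incubate 5 hr, 37C, 0% CO2. Add nilutamide to 3.0uM final, then pin compounds at 15 concentrations. Incubate 16 hr. Add CellTiter-Fluor at 15 hr, read fluorescence after 1 hr.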

[5] = qHTS assay to identify small molecule agonists of the estrogen receptor beta (ER-beta) signaling pathway - cell viability counter screen (AID 1259380; active = well fitted curve in the direction sought with a large enough effect in the repeat runs; an effect the other way counts as inactive or inconclusive; also: nearly all actives have a fitted effect of over 30% in size; also: potency is read from the fitted curve at half-maximal effect); details: ER-beta-bla HEK293T viability, CellTiter-Glo luminescence, 16 h; series mostly up to 92.4 µM
Procedure, shortened: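 CellTiter-Glo read, 30 min RT, same wells as bla assay; cells ER-beta-UAS-bla HEK293T; 16 hr compound, 37C; medium 2% charcoal-stripped FBS.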

[6] = target: Androgen receptor (Homo sapiens) (UniProt P10275); assay: qHTS assay to identify small molecule agonists of the androgen receptor (AR) signaling pathway in the presence of an antagonist (AID 1259381); details: MDA-kb2 MMTV-luciferase, AR agonist + nilutamide, 16 h; series mostly up to 92.4 µM; also: nearly all actives have a fitted effect of over 15% in size
Androgen receptor (Homo sapiens), sequence (P10275 whole entry, looked up): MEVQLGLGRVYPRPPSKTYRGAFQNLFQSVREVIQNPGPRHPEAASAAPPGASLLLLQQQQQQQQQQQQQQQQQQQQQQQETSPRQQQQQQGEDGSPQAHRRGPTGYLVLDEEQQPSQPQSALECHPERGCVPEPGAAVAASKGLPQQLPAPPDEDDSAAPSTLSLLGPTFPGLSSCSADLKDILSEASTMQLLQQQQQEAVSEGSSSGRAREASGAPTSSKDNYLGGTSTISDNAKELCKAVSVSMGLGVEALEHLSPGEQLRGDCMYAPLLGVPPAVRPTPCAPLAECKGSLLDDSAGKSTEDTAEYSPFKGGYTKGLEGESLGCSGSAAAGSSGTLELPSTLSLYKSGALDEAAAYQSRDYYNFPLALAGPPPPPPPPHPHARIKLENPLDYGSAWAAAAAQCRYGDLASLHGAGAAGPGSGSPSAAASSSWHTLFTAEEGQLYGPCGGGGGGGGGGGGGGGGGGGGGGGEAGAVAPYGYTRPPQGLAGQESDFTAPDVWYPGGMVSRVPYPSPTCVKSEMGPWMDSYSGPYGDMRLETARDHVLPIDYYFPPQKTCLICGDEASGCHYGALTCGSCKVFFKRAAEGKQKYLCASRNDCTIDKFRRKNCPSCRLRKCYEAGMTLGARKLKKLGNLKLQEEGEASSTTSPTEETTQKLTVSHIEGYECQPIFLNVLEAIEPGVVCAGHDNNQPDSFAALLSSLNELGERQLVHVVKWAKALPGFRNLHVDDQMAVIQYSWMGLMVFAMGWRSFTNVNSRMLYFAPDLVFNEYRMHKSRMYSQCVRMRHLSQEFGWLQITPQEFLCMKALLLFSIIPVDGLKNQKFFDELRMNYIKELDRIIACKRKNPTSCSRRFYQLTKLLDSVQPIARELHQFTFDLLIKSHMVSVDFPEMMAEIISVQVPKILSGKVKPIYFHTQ
Procedure, shortened: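 Test compounds at 15 concentrations were incubated for 16hr with MDA-kb2 reporter cells in presence of 3.0uM nilutamide (final). Signal: ONE-Glo luciferase luminescence.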

[7] = qHTS assay to identify small molecule antagonists of the estrogen receptor beta (ER-beta) signaling pathway - cell viability counter screen (AID 1259382; active = well fitted curve in the direction sought with a large enough effect in the repeat runs; an effect the other way counts as inactive or inconclusive; also: nearly all actives have a fitted effect of over 55% in size; also: potency is read from the fitted curve at half-maximal effect); details: ER-beta-UAS-bla HEK293T viability, CellTiter-Glo luminescence, 16 h; series mostly up to 92.4 µM
Procedure, shortened: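 In this multiplexed counter screen, cells were seeded at 2,000 per well in medium with 2% charcoal-stripped FBS and incubated 6 hr before compound and 1nM final E2 were added. Sixteen hours later, ATP-based luminescence reported viability.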

[8] = target: Estrogen receptor (Homo sapiens) (UniProt P03372); assay: qHTS assay to identify small molecule agonists of the estrogen receptor alpha (ER-alpha) signaling pathway in the presence of an antagonist (AID 1259383); details: VM7Luc4E2 cells, ERE-luciferase, +ICI-182,780, 22 h; series mostly up to 92.4 µM; also: top concentration of the series differs between compounds; nearly all actives have a fitted effect of over 15% in size
Estrogen receptor (Homo sapiens), sequence (P03372 whole entry, looked up): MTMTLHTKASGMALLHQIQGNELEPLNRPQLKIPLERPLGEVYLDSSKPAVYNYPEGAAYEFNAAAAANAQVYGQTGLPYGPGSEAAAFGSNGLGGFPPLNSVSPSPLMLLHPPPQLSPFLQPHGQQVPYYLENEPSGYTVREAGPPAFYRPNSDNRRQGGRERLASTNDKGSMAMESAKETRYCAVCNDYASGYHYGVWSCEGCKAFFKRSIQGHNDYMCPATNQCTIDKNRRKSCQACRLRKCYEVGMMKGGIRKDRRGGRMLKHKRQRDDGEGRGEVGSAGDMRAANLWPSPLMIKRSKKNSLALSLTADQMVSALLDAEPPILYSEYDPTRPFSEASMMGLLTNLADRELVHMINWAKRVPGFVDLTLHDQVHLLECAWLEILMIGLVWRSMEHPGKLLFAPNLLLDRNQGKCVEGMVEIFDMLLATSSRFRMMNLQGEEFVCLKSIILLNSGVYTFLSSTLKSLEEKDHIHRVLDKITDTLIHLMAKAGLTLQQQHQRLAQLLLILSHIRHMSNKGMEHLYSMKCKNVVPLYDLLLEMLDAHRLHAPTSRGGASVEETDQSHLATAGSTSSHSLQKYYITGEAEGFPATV
Procedure, shortened: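 Stably transfected VM7Luc4E2 reporter cells, kept 5 days in charcoal-stripped serum, received ICI-182,780 at 10.0nM final before compound addition. Following 22hr incubation at 37C and 5% CO2, luciferase signal was read by luminescence.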

[9] = qHTS assay to identify small molecule agonists or antagonists of the thyroid stimulating hormone receptor (TSHR) signaling pathway - wild type cell line counter screen (AID 1259384); details: HEK293 wild type, cAMP HTRF counter-screen; series mostly up to 92.4 µM
Procedure, shortened: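 Wild-type HEK293 cells were plated 18 h at 37 C/5% CO2, pin-dosed with compound plus Ro20-1724 medium, held 30 min at room temperature, then given cAMP-d2 and anti-cAMP-cryptate; fluorescence was read after 1 h. Fifteen concentrations, triplicate.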

[10] = target: Thyrotropin receptor (Homo sapiens) (UniProt P16473); assay: qHTS assay to identify small molecule antagonists of the thyroid stimulating hormone receptor (TSHR) signaling pathway (AID 1259385); details: TSHR-HEK293 cAMP HTRF, TSH-stimulated antagonist mode; series mostly up to 92.4 µM; also: nearly all actives have a fitted effect of over 20% in size
Thyrotropin receptor (Homo sapiens), sequence (P16473 whole entry, looked up): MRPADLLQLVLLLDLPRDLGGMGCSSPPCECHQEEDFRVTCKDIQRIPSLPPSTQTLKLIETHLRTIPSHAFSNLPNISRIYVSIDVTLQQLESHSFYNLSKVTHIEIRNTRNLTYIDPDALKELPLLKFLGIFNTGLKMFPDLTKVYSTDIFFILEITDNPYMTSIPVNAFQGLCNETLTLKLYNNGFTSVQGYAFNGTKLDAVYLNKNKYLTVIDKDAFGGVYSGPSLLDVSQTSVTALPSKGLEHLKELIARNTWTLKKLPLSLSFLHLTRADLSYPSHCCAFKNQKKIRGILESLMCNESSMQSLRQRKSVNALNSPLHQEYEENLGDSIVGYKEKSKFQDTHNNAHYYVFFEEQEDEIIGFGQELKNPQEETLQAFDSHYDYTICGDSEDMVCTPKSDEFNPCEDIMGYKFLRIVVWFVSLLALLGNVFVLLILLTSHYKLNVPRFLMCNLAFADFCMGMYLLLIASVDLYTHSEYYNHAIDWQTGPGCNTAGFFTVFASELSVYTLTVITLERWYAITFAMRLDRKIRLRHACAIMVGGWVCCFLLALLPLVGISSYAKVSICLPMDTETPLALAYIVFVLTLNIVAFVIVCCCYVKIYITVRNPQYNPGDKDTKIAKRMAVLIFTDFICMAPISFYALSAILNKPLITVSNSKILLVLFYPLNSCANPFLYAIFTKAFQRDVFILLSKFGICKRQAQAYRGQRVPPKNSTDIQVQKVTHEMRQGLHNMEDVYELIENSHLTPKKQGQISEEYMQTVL
Procedure, shortened: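 TSHR-HEK293 cells were plated and held 18 h at 37C/5% CO2, then given compound plus Ro20-1724 and stimulated with TSH at 1.5 ng/mL final. After 30 min at room temperature, cAMP was detected with cAMP-d2/anti-cAMP-cryptate (1 h) by fluorescence.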

[11] = qHTS assay to identify small molecule agonists of the estrogen receptor alpha (ER-alpha) signaling pathway in the presence of an antagonist - cell viability counter screen (AID 1259386; active = well fitted curve in the direction sought with a large enough effect in the repeat runs; an effect the other way counts as inactive or inconclusive;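 also: cells exposed to compounds for 22 h at 37 °C before the viability read; nearly all actives have a fitted effect of over 30% in size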; also: potency is read from the fitted curve at half-maximal effect); details: VM7Luc4E2 viability, CellTiter-Fluor fluorescence, 22 h; series mostly up to 92.4 µM
Procedure, shortened: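 Viability counter screen using VM7Luc4E2 (full-length ER-alpha, four ERE-luciferase). The cells were treated with compounds alongside ICI-182,780 10.0nM for 22hr, and live-cell protease fluorescence was quantified with CellTiter-Fluor.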

[12] = target: Progesterone receptor (Homo sapiens) (UniProt P06401); assay: qHTS assay to identify small molecule agonists of the progesterone receptor (PR) signaling pathway (AID 1346784); details: PR-UAS-bla HEK293T, beta-lactamase FRET ratio, 16 h; series mostly up to 92.4 µM; also: nearly all actives have a fitted effect of over 30% in size; also: potency is read from the fitted curve at half-maximal effect
Progesterone receptor (Homo sapiens), sequence (P06401 whole entry, looked up): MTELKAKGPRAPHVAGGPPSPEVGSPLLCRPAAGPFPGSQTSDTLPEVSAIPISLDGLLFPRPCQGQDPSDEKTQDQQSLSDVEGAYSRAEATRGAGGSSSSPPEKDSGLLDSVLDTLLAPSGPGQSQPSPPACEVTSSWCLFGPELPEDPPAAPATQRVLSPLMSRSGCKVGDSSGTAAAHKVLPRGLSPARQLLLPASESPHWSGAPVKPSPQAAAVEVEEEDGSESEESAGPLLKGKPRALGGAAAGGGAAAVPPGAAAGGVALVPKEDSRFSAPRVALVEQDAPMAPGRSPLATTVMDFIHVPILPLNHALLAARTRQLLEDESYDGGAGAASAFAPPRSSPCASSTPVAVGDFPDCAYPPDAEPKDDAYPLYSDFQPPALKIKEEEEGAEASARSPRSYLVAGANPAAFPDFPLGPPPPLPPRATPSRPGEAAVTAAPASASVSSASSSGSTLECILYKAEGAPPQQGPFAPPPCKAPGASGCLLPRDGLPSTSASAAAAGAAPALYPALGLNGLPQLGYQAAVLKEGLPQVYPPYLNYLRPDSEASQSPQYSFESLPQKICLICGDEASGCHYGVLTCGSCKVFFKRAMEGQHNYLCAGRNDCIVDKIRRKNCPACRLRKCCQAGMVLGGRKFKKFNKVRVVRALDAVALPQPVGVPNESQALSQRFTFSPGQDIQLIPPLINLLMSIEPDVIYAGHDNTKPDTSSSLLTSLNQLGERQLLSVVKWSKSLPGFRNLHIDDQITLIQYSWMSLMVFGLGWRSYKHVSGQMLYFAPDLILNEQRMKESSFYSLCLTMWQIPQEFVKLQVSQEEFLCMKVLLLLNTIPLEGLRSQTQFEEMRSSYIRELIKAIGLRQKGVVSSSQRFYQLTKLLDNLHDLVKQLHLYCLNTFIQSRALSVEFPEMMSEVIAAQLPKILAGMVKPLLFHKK
Procedure, shortened: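 PR-UAS-bla HEK 293T cells (beta-lactamase reporter under UAS) in 2% charcoal-stripped FBS, dosed with 23 nL compound after 6 hr, incubated 16hr at 37C. LiveBLAzer B/G FRET substrate added, fluorescence read after 2 hours.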

[13] = target: Progesterone receptor (Homo sapiens) (UniProt P06401); assay: qHTS assay to identify small molecule antagonists of the progesterone receptor (PR) signaling pathway (AID 1346795; active = well fitted inhibition curve with a large enough effect in the signal ratio in the repeat runs, not every such curve was filed as active; the % refers to the signal ratio; also: potency is read from the fitted curve at half-maximal effect); details: PR-UAS-bla HEK293T, beta-lactamase FRET ratio, 16 h; series mostly up to 92.4 µM
Procedure, shortened: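 PR-UAS-bla HEK293T cells with beta-lactamase reporter under UAS control, in 2% charcoal-stripped FBS, treated with compounds plus 1 nM promegestone (R5020, final) for 16 hr at 37C. Read-out: FRET beta-lactamase substrate fluorescence after 2 hr at room temperature.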

[14] = qHTS assay to identify small molecule antagonists of the progesterone receptor (PR) signaling pathway - cell viability counter screen (AID 1346798; active = well fitted curve in the direction sought with a large enough effect in the repeat runs; an effect the other way counts as inactive or inconclusive; also: nearly all actives have a fitted effect of over 50% in size); details: PR-UAS-bla HEK293T viability, CellTiter-Glo luminescence, 16 h; series mostly up to 92.4 µM
Procedure, shortened: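 PR-UAS-bla HEK293T cells, 3,000/well in 2% charcoal-stripped FBS medium, dosed with compounds plus R5020 agonist and incubated 16 h at 37C. Viability then measured in the same wells by CellTiter-Glo luminescence after 30 min at RT.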

[15] = qHTS assay to identify small molecule agonists of the progesterone receptor (PR) signaling pathway - cell viability counter screen (AID 1346799); details: PR-UAS-bla HEK293T viability, CellTiter-Glo luminescence, 16 h; series mostly up to 92.4 µM; also: nearly all actives have a fitted effect of over 45% in size; also: potency is read from the fitted curve at half-maximal effect
Procedure, shortened: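 Counter screen in the PR-UAS-bla HEK293T wells (2% charcoal-stripped FBS, 16 h compound exposure at 37 C) after the bla read. CellTiter-Glo added, 30 min at room temperature, luminescence read as cell viability.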

[16] = qHTS assay to identify small molecule antagonists of the TGF-beta/Smad signaling pathway - cell viability counter screen (AID 1346824; active = well fitted curve in the direction sought with a large enough effect in the repeat runs; an effect the other way counts as inactive or inconclusive; also: nearly all actives have a fitted effect of over 50% in size); details: SBE-bla HEK293T viability, CellTiter-Glo luminescence; series mostly up to 76.8 µM
Procedure, shortened: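 SBE-bla HEK 293T cells were plated overnight at 37 C, then given compounds in DMSO plus TGF-beta1 (added as 0.25 ng/mL solution) for 5 hr. After the bla read, CellTiter-Glo was added to the same wells and luminescence read after 30 min at room temperature.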

[17] = qHTS assay to identify small molecule agonists of the TGF-beta/Smad signaling pathway - cell viability counter screen (AID 1346829; active = well fitted curve in the direction sought with a large enough effect in the repeat runs; an effect the other way counts as inactive or inconclusive; also: top concentration of the series differs between compounds; nearly all actives have a fitted effect of over 45% in size); details: SBE-bla HEK293T viability, CellTiter-Glo luminescence, 5 h; series mostly up to 76.8 µM
Procedure, shortened: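 Cytotoxicity counter screen: CellTiter-Glo luminescence (30 min, room temperature) measured in the SBE-bla HEK 293T reporter wells after 5 hr compound treatment at 37 C and the 2 hr substrate step.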

[18] = qHTS assay to identify small molecule agonists of the TGF-beta/Smad signaling pathway (AID 1346859; active = well fitted activation curve with a large enough effect in the signal ratio in the repeat runs, not every such curve was filed as active; the % refers to the signal ratio); details: SBE-bla HEK293T, TGF-beta/Smad beta-lactamase reporter, 5 h; series mostly up to 76.8 µM
Procedure, shortened: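 SBE-bla HEK293T cells plated overnight, then compound exposure for 5 h at 37 C. Beta-lactamase reporter read with LiveBLAzer B/G FRET substrate after 2 h at room temperature, fluorescence at 405 nm excitation, 460/530 nm emission.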

[19] = target: Thyrotropin-releasing hormone receptor (Homo sapiens) (UniProt P34981); assay: qHTS assay to identify small molecule antagonists of the thyrotropin-releasing hormone receptor (TRHR) signaling pathway (AID 1346877; active = well fitted inhibition curve with a large enough effect in the repeat runs, not every such curve was filed as active); details: TRHR-HEK293, TRH-induced calcium fluorescence, antagonist mode; series mostly up to 51.3 µM
Thyrotropin-releasing hormone receptor (Homo sapiens), sequence (P34981 whole entry, looked up): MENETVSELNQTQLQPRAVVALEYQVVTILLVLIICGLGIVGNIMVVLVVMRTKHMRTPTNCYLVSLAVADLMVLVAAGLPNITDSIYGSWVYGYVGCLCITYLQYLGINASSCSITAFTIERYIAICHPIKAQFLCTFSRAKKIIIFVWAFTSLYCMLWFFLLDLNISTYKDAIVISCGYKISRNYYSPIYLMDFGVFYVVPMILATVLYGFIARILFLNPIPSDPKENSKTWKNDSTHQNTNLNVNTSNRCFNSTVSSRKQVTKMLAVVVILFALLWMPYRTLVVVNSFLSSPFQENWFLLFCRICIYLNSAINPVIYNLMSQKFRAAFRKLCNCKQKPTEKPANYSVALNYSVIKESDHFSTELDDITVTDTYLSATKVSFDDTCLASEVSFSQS
Procedure, shortened: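 Following an 18 h incubation at 37 °C and a 2 h calcium dye load, TRHR-HEK293 cells were exposed to compound (5 min, room temperature) and challenged with TRH, 1 nM final.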

[20] = target: Thyrotropin-releasing hormone receptor (Homo sapiens) (UniProt P34981); assay: qHTS assay to identify small molecule agonists of the thyrotropin-releasing hormone receptor (TRHR) signaling pathway (AID 1346891); details: TRHR-HEK293 calcium fluorescence, agonist mode; series mostly up to 57.6 µM
Procedure, shortened: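 HEK293 cells expressing TRHR plated 18 h at 37 C/5% CO2, calcium dye-loaded 2 h at 37 C, then compound added (agonist mode); kinetic calcium fluorescence read 3 min at 1 s intervals; 15 concentrations in triplicate.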

Measured: Potency

CCN(CC)C(=O)Nc1ccc(OCC(O)CNC(C)(C)C)c(C(C)=O)c1 (configuration not stated)
inactive: [1] | [2] | [3] | [4] | [5] | [6] | [7] | [8] | [9] | [10] | [11] | [12] | [13] | [14] | [15] | [16] | [17] | [18] | [19] | [20]

Cc1ccc(S(=O)(=O)Oc2ccc(N=Nc3ccc(-c4ccc(N=Nc5c(O)ccc6cc(S(=O)(=O)O)cc(S(=O)(=O)O)c56)c(C)c4)cc3C)cc2)cc1
active: [4] 24.4 µM and 17.8 µM | [11] 27.4 µM and 11.2 µM
inactive: [1] | [2] | [3] | [5] | [6] | [7] | [9] | [12] | [14] | [15] | [16] | [17] | [18]

Oc1ccc(Cl)cc1Cc1cc(Cl)ccc1O
inactive: [2] | [6] | [8] | [9] | [10] | [12] | [14] | [17] | [18] | [19] | [20]
active: [1] 15.6 µM and 21.7 µM | [3] 17.5 µM and 19.3 µM and 23.7 µM | [4] 39.3 µM and 27.3 µM and 29.8 µM | [5] 49.4 µM and 48.6 µM and 18.8 µM | [7] 27.8 µM and 27.3 µM | [11] 43.3 µM | [13] 15.6 µM and 15.4 µM and 18.8 µM | [15] 69.8 µM

C=C(C)C1CC=C(C)C(OC(C)=O)C1 (configuration not stated)
inactive: [1] | [2] | [3] | [4] | [5] | [7] | [8] | [9] | [10] | [11] | [12] | [14] | [15] | [16] | [17] | [18]

CC(=O)C1=C(C)[C@@H]2C[C@@]3(C1)[C@H](C)CC[C@H]3C2(C)C
inactive: [1] | [2] | [3] | [4] | [5] | [7] | [8] | [9] | [11] | [12] | [13] | [14] | [15] | [16] | [17] | [18] | [19] | [20]

CCCCOCCOC(=O)c1ccccc1C(=O)OCCOCCCC
inactive: [2] | [3] | [4] | [5] | [7] | [8] | [9] | [11] | [12] | [14] | [15] | [16] | [19] | [20]
active: [1] 26.7 µM | [13] 53.3 µM

Cc1cccc(O)c1C
24.2 µM (active) and inactive: [12]
inactive: [1] | [2] | [3] | [4] | [5] | [7] | [8] | [9] | [10] | [11] | [14] | [15] | [16] | [17] | [18] | [19] | [20]
